Our source for the activation values is PubChem BioAssay AID833 (The Scripps Research Institute Molecular Screening Center, 2007).

The structures appear in SMILES notation. Out of some 16,000 compounds screened, about 80 (0.5%) were called active. Shown is part of a subset that was picked to be rich in actives. A number with no mark means an inactive call. Cut-off read from the data, not from the text of the source: active = activation above about 15%; inactive = the rest.

For this experiment, the target named is Galanin receptor type 2 (Rattus norvegicus) (UniProt O08726). Briefly: activates the rat galanin receptor 2 (AID 833). The following applies: cell-based GALR2 agonist screen; at 10 µM; active compounds read high.
Chain of Galanin receptor type 2 (Rattus norvegicus) (O08726 whole entry, looked up): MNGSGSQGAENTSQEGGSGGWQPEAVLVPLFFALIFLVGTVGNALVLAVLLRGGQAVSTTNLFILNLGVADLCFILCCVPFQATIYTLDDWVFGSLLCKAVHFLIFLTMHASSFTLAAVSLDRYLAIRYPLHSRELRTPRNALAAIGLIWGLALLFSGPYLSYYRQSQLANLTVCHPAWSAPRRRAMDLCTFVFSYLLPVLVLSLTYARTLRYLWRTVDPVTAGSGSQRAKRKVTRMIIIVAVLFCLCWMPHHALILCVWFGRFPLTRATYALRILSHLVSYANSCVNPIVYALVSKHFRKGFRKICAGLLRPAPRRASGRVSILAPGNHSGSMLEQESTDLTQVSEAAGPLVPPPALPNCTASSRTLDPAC
As for `COc1cc(CCN=Cc2ccccc2O)c([N+](=O)[O-])cc1OC`, the activation was -0.09%.

Take `CSc1n[nH]c(=O)n1-c1cccc(C(F)(F)F)c1`: the activation was -7.62%.

Consider `COc1ccc(CCNC(=O)c2ccccc2-c2ccccc2C(=O)O)cc1OC`, for which the activation was -7.28%.

In the case of `COc1cc(NC(=O)c2ncc(C(F)(F)F)cc2Cl)c(C(=O)O)cc1OC`, the activation was -7.07%.

Regarding `COC(=O)c1noc(C)c1-c1ccnn1C(=O)c1ccc(Cl)cc1`, the activation is -1.59%.

Regarding `O=C(Nc1ccc(C(F)(F)F)cn1)c1ccc(Oc2cc(Cl)cc(Cl)c2)o1`, the activation was -5.62%.

With `Cc1noc(C)c1C(=O)Oc1cccc2cccnc12`, the activation is 3.32%.

On to `O=C1C2C3C=CC(O3)C2C(=O)N1OCc1ccc(OC(F)(F)F)cc1` (stereo not drawn), for which the activation was -2.8%.

For the compound `O=C(CSc1c(F)c(F)c(C(=O)O)c(F)c1F)Nc1cccc(C(F)(F)F)c1`, the activation was -5.69%.

Consider `CCOC(=O)c1ccc(NC)c(N)c1`, for which the activation was -7.18%.

For the compound `CSc1nsc(SC)c1C(=O)NC(=O)NNc1ccc(F)c(Cl)c1`, the activation is -2.68%.

On to `O=C(Nc1ccc(C(F)(F)F)cc1)Nc1ccccc1C(=O)O`, for which the activation is -8.04%.

For the compound `Cc1onc(-c2ccccc2Cl)c1NC(=O)N1c2ccc(F)cc2CCC1C` (stereo not drawn), the activation is -4.64%.

On to `Cc1ccc(SCC(=O)Nc2ccc(F)cc2F)cc1`, for which the activation was -5.06%.

On to `Cc1[nH]n(C)c(=O)c1C(=O)c1c(-c2c(Cl)cccc2Cl)noc1C`, for which the activation was -6.37%.

For the compound `Cc1noc(C)c1S(=O)(=O)Nc1cc(C(F)(F)F)ccc1N1CCOCC1`, the activation was -7.12%.

As to `N/C(=N\OC(=O)c1ccc(Cl)cc1)c1cccc(CS(=O)(=O)c2ccccn2)c1`, the activation was -8.52%.

For `CCOc1c(N2CCCCC2)c(=O)c1=O`, the activation was 24.1% (active).

Regarding `CNC(=S)NNC(=O)CSc1cccs1`, the activation was -6.57%.

On to `COC(=O)c1c(C)noc1-c1ccno1`, for which the activation was -5.48%.

Consider `CCOC(=O)/C=C(/Nc1ccccc1SC)c1ccccc1`, for which the activation is -8.09%.

Take `Cc1cc(CNCC(O)C(F)(F)F)no1` (stereo not drawn): the activation is -7.81%.

`CS/C(=N\S(=O)(=O)c1ccccc1)NNc1ccccc1`: the activation was -3.17%.

Turning to `Cn1c(SCC(=O)c2ccc(Cl)cc2)nnc1-c1cnccc1C(F)(F)F`, the activation is -8.49%.

For the compound `S=C1NCN(CCCn2ccnc2)CN1`, the activation is -6.28%.

Turning to `CC(C)S(=O)(=O)c1cscc1N/C=C(/C#N)C(=O)c1cccs1`, the activation is -2.65%.

For the compound `O=C(NCc1csc(-c2cccs2)n1)Nc1ccccc1-c1ccccc1`, the activation was -9.54%.

Turning to `Cc1csc(/N=C/N(C)C)c1C#N`, the activation is -4.03%.
